This passage reports binding signal results from paper PMC7862700, “An all-to-all approach to the identification of sequence-specific readers for epigenetic DNA modifications on cytosine”.

What all share (experiment): DAPPL (digital affinity profiling via proximity ligation, sequencing); 10 mM Tris-HCl pH 7.5, 50 mM NaCl, 1 mM DTT, 4% glycerol, room temperature, 30 min; GST-TFs on glutathione beads, 16-mer random dsDNA library, 0.1% formaldehyde crosslink after washing; high values mean tight binding
Common to all, as to settings: protein: recombinant; tags: N-terminal GST; dsDNA, one strand shown

One test deals with T1, ELK4 (Homo sapiens, UniProt P28324-2 1-405).
T1 sequence: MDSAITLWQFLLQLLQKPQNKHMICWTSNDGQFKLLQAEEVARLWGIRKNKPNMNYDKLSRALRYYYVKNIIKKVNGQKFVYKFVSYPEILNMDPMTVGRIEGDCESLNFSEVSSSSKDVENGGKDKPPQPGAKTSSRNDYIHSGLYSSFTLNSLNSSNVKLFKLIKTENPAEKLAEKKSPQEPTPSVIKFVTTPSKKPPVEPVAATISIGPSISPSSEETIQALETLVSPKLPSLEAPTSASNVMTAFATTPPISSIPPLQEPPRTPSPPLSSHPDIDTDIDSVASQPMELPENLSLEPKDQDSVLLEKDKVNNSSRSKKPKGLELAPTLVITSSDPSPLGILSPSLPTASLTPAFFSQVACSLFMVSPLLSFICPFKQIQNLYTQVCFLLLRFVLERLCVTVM
The method, boiled down:
(§1)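 A tag-only sample was pooled with DNA-barcoded human transcription factors that had been expressed in yeast as GST fusions and captured on glutathione beads. The pools were incubated for 30 min at room temperature with 200 nmole of a random double-stranded 16-mer DNA library in Tris/NaCl/DTT/glycerol buffer, then washed, crosslinked with 0.1% formaldehyde, proximity-ligated (BsaI/T4 ligase, 1 h, 37 °C), PCR-amplified and sequenced on an Illumina NextSeq500. Binding signal is each hexamer's read frequency for a factor divided by its frequency for the tag-only sample.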

The next test deals with T2, ELF3 (Homo sapiens, UniProt P78545 1-371).
T2 sequence: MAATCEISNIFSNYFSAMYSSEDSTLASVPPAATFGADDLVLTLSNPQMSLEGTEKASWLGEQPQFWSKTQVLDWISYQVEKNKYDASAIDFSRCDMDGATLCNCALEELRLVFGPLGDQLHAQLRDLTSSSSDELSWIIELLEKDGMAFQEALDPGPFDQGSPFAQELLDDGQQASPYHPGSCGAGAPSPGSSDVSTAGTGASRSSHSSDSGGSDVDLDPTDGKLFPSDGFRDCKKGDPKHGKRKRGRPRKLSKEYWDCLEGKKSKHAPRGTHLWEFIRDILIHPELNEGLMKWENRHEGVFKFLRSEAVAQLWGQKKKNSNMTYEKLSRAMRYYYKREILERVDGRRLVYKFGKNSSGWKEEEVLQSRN
The method, boiled down:
as §1

A further test has as its target ETV1 (Homo sapiens, UniProt P50549 1-477). The method, boiled down:
as §1

The next test deals with T3, ERF (Homo sapiens, UniProt P50548 1-548).
T3 sequence: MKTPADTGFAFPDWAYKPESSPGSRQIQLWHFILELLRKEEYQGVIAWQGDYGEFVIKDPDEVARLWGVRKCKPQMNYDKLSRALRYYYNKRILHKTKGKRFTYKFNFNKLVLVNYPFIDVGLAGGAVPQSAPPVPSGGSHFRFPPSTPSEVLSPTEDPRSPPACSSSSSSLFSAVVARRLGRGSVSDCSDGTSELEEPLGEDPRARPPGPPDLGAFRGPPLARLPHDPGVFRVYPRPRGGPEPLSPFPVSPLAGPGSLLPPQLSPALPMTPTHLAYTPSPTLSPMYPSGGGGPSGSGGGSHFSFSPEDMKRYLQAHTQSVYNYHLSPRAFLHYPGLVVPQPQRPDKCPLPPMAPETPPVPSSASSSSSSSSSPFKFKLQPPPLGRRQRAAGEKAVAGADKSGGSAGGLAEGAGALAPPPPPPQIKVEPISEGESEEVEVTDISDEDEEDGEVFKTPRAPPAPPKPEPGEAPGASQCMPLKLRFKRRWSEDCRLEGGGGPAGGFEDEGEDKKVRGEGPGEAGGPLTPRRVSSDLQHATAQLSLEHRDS
The method, boiled down: as §1

For a further test, the target named is T4, ETV3L (Homo sapiens, UniProt Q6ZN32 1-361).
T4 sequence: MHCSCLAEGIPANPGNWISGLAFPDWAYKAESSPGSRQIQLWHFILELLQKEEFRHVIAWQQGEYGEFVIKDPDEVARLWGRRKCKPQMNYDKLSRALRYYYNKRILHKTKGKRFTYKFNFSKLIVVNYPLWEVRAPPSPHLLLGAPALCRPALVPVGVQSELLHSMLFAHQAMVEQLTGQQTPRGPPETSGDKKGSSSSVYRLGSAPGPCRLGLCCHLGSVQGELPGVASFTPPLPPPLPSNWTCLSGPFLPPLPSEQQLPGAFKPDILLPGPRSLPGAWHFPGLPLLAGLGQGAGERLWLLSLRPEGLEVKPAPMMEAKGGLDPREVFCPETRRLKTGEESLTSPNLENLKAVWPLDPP
The method, boiled down: as §1

A further test concerns the target T5, ETS2 (Homo sapiens, UniProt P15036 1-469).
T5 sequence: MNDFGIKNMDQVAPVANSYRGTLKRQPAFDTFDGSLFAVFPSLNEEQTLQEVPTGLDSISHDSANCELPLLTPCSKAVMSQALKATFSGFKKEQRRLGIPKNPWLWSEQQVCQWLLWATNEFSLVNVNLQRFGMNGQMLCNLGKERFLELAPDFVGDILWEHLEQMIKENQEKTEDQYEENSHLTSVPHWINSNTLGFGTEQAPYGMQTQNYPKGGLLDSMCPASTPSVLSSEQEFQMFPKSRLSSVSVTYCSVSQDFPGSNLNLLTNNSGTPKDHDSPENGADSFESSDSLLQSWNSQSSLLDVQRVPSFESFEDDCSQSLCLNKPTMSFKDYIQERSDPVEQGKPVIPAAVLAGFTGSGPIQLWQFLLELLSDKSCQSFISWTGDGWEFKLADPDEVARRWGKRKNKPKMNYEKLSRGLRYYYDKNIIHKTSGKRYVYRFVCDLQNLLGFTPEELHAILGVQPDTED
The method, boiled down: as §1

The target in another test is T6, SPDEF (Homo sapiens, UniProt O95238 1-335).
T6 sequence: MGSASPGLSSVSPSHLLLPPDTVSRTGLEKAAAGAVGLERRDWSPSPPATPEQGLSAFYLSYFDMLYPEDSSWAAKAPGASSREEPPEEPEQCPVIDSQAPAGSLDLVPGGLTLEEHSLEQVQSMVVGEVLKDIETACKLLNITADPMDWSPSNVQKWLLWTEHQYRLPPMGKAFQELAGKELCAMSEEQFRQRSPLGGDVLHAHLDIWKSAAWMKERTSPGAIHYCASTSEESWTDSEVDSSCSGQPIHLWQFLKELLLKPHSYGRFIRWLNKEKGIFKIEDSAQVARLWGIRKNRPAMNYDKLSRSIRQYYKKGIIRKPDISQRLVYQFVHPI
A digest of the protocol:
as §1

The next test has as its target T7, ETV7 (Homo sapiens, UniProt Q9Y603 1-341).
T7 sequence: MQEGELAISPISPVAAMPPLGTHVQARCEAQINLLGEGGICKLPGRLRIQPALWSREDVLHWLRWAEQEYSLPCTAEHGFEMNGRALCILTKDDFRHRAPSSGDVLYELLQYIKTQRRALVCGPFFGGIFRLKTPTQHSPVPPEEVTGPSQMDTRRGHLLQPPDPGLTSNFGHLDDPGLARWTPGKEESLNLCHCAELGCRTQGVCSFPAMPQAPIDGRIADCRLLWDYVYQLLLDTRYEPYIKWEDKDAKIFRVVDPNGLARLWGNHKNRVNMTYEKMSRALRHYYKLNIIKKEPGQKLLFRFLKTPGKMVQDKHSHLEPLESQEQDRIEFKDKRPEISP
A digest of the protocol:
as §1

The target in another test is T8, ETV3 (Homo sapiens, UniProt P41162-2 1-143).
T8 sequence: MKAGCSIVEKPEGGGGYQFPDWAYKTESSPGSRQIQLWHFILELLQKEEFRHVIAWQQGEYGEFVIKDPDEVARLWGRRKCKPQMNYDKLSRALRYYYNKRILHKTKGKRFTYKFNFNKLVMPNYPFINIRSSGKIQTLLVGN
A digest of the protocol:
as §1

The next test has as its target ETV6 (Homo sapiens, UniProt P41212 1-452). The method, boiled down: as §1

ETV6, sequence (P41212 whole entry): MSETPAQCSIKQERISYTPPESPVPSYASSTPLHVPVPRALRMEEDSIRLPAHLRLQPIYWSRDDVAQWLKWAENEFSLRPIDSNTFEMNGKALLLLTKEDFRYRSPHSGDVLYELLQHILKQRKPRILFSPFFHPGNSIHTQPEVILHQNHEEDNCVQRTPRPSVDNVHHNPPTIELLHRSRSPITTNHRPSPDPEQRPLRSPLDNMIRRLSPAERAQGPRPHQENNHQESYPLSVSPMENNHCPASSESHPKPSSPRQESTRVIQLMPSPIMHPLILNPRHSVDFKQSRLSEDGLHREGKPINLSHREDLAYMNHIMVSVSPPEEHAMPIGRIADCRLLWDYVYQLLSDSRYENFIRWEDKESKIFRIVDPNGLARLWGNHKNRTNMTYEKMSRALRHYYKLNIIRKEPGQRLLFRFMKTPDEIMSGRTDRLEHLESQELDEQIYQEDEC
ETV1, sequence (P50549 whole entry): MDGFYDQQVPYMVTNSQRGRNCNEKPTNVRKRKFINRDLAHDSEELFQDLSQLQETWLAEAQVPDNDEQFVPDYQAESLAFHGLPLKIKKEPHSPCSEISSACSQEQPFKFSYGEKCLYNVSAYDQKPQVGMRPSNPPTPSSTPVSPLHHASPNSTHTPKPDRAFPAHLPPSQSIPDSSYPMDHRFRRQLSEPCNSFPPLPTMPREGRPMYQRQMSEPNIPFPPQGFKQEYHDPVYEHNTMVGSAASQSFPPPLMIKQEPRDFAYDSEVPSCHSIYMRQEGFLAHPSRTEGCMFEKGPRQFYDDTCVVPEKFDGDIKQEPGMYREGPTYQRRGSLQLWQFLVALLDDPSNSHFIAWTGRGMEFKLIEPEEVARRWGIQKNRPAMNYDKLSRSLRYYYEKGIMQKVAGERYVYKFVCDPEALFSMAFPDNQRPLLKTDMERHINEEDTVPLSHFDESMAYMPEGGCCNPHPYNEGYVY

On to GTGCAT, for which the binding signal with ELK4 was 1.08 fold enrichment (6-mer frequency, TF over GST control); with ELF3, 1.03 fold enrichment (6-mer frequency, TF over GST control); in the test with ETV1, 1.05 fold enrichment (6-mer frequency, TF over GST control); with ERF, 1.18 fold enrichment (6-mer frequency, TF over GST control); with ETV3L it was 1.04 fold enrichment (6-mer frequency, TF over GST control); with ETS2, 1.1 fold enrichment (6-mer frequency, TF over GST control). Moreover, the binding signal with SPDEF is 1.17 fold enrichment (6-mer frequency, TF over GST control); with ETV7, 1.12 fold enrichment (6-mer frequency, TF over GST control); with ETV3, 1 fold enrichment (6-mer frequency, TF over GST control); in the test with ETV6, 1.14 fold enrichment (6-mer frequency, TF over GST control).
